Measured values taken from the supplement of paper PMC12340641.

Legend:
[1] = biological target: IKZF1 (dCK*-IKZF1 fusion in HEK293FT) (UniProt Q13422); assay: inhibition of IKZF1 HTRF signal (DMSO = 0%, pomalidomide 10 uM = 100%); higher = lower IKZF1 protein level; conditions: compound concentration: 5 uM, overnight (~20 h)
How it was run: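 Percent inhibition of IKZF1 signal was calculated per plate with vehicle and a reference degrader as anchors. The anchors were 0% for vehicle and 100% for the degrader, applied to background-subtracted 665/620 nm time-resolved FRET ratios from a commercial HTRF total-IKZF1 kit. Signal came from HEK293FT cells stably expressing an IKZF1 fusion, treated overnight at 37 °C with 5 μM compound in single wells of 384-well plates.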

HEK293FT dCK*-only = assay: relative growth in counter assay (no AraC = 100%, AraC + DMSO = 0%); higher = more growth rescue independent of IKZF1; conditions: compound concentration: 5 uM; AraC concentration: 0.3 uM; overnight pretreatment + 4 days AraC
How it was run: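 Nuclei were counted by imaging after Hoechst 33342 staining on day 5, in HEK293FT cells (300/well, 384-well) expressing only an engineered kinase construct. Compound at 5 μM went in 2 h after seeding, followed after overnight at 37 °C by a nucleoside suicide substrate at 0.3 μM plus medium for 4 days. Per plate, wells lacking suicide substrate defined 100% and those with substrate plus vehicle defined 0%.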

HEK293FT dCK*-IKZF1 = assay: relative growth recovery (pomalidomide 10 uM = 100%, DMSO = 0%); higher = more growth rescue (IKZF1 fusion degradation); conditions: compound concentration: 5 uM; AraC concentration: 0.3 uM; overnight pretreatment + 4 days AraC
How it was run: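 Means of duplicates from different days are given for growth recovery, normalised per plate against a reference degrader and vehicle. The reference degrader set the 100% level and vehicle the 0% level. HEK293FT cells stably expressing a deoxycytidine kinase–IKZF1 fusion (300/well, 384-well) received 5 μM compound 2 h after seeding and, after overnight at 37 °C, 0.3 μM of a nucleoside suicide substrate plus medium for 4 days. Nuclei stained with Hoechst 33342 were then counted by whole-well imaging on day 5.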

IKZF1 (dCK*-IKZF1 fusion in HEK293FT), sequence (Q13422 whole entry, looked up, the tested form may be a part): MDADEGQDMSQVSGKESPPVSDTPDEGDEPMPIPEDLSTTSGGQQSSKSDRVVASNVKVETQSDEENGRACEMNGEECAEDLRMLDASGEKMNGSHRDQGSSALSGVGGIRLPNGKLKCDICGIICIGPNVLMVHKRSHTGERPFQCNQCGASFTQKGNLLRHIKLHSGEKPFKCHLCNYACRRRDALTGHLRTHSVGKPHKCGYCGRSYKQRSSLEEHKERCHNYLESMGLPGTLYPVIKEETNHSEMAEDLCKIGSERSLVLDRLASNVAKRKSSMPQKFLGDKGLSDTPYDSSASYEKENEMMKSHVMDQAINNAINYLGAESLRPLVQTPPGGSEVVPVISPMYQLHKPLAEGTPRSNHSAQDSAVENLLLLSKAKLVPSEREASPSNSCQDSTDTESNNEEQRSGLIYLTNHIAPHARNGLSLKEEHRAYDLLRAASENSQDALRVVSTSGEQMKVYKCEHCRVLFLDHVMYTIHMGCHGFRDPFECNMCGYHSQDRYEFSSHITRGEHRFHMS

Structure (SMILES): Cc1ncsc1-c1ccc(CNC(=O)[C@@H]2C[C@@H](O)CN2C(=O)[C@@H](NC(=O)COCCCCOc2ccc(-c3ccc(N4C(=S)N(c5ccc(C#N)c(C(F)(F)F)c5)C(=O)C4(C)C)cc3)cc2)C(C)(C)C)cc1
- inhibition of IKZF1 HTRF signal [1]: 21.2%
- relative growth in counter assay (HEK293FT dCK*-only): 72.3%
- relative growth recovery (HEK293FT dCK*-IKZF1): 55.3%

Structure (SMILES): O=C(N/N=C/c1ccc([N+](=O)[O-])o1)c1ccc(O)cc1
- inhibition of IKZF1 HTRF signal [1]: 10.2%
- relative growth in counter assay (HEK293FT dCK*-only): -1.19%
- relative growth recovery (HEK293FT dCK*-IKZF1): -2%

Structure (SMILES): OC(c1cc(C(F)(F)F)nc2c(C(F)(F)F)cccc12)C1CCCCN1 (stereo not given)
- inhibition of IKZF1 HTRF signal [1]: -31.6%
- relative growth in counter assay (HEK293FT dCK*-only): -10.6%
- relative growth recovery (HEK293FT dCK*-IKZF1): -7.16%

Structure (SMILES): C/C=C(/C(=C/C)c1ccc(O)cc1)c1ccc(O)cc1 [dienestrol]
- inhibition of IKZF1 HTRF signal [1]: -24%
- relative growth in counter assay (HEK293FT dCK*-only): -2.14%
- relative growth recovery (HEK293FT dCK*-IKZF1): -1.6%

Structure (SMILES): CCCCOC(=O)c1ccc(N)cc1
- inhibition of IKZF1 HTRF signal [1]: -30.3%
- relative growth in counter assay (HEK293FT dCK*-only): -2.73%
- relative growth recovery (HEK293FT dCK*-IKZF1): -0.295%

Structure (SMILES): CNC(=O)c1cccc(-c2ccc3c(N4CCOC[C@@H]4C)nc(N4CCOC[C@@H]4C)nc3n2)c1 [Vistusertib (AZD2014)]
- inhibition of IKZF1 HTRF signal [1]: 69.4%
- relative growth in counter assay (HEK293FT dCK*-only): -33%
- relative growth recovery (HEK293FT dCK*-IKZF1): -12.9%

Structure (SMILES): Cc1cc2nc3ccc(N(C)C)cc3[s+]c2cc1N
- inhibition of IKZF1 HTRF signal [1]: -22.7%
- relative growth in counter assay (HEK293FT dCK*-only): -34.5%
- relative growth recovery (HEK293FT dCK*-IKZF1): -13.5%

Structure (SMILES): COc1cc(C(=O)NS(=O)(=O)c2ccccc2C)ccc1Cc1cn(C)c2ccc(NC(=O)OC3CCCC3)cc12 [Zafirlukast (Accolate)]
- inhibition of IKZF1 HTRF signal [1]: -6.19%
- relative growth in counter assay (HEK293FT dCK*-only): 0.38%
- relative growth recovery (HEK293FT dCK*-IKZF1): 0.805%

Structure (SMILES): COc1cc2ncnc(Nc3ccc(F)c(Cl)c3)c2cc1OCCCCCOCCOCCC(=O)N[C@H](C(=O)N1C[C@H](O)C[C@H]1C(=O)NCc1ccc(-c2scnc2C)cc1)C(C)(C)C [Gefitinib-based PROTAC 3]
- inhibition of IKZF1 HTRF signal [1]: 15.5%
- relative growth in counter assay (HEK293FT dCK*-only): 41.4%
- relative growth recovery (HEK293FT dCK*-IKZF1): 55.5%

Structure (SMILES): COc1ccc(CN2C(=O)C(=O)c3cc(OC(F)(F)F)ccc32)cc1
- inhibition of IKZF1 HTRF signal [1]: -14.2%
- relative growth in counter assay (HEK293FT dCK*-only): -33.6%
- relative growth recovery (HEK293FT dCK*-IKZF1): -11.5%
